The values below come from PubChem BioAssay (NCATS).

Molecules are shown by their SMILES. Records with an inconclusive call do not appear. The source made the active and inactive calls. Calls follow the shape of the dose curve; as a rule, active = well fitted curve in the direction sought with a large enough effect; inconclusive = small, poorly fitted or top-dose-only effect, or another doubt; inactive = no such curve, though single readings can be large; an effect the other way counts as inactive or inconclusive.

The nature of test [1]: BET inhibitor-based combinations targeting novel dependencies in MECOM-rearranged (r) AML: OCI-AML3 cell line (AID 2202232). Also: nearly all actives have a fitted effect of over 35% in size. As to conditions: Potency: OCI-AML3 viability. Put shortly:
(§1)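 AML cell lines seeded at 500 cells/well, treated with 11-point dose curves for 48 h. Viability by CellTiter-Glo luminescence, normalised to DMSO and empty wells; activity expressed as AUC and per-cell-line Z-transformed AUC.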

The nature of test [2]: BET inhibitor-based combinations targeting novel dependencies in MECOM-rearranged (r) AML: HNT-34 cell line (AID 2202234). Also: nearly all actives have a fitted effect of over 35% in size. The gist of the method:
(§2)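 Cells at 500/well were exposed for 48 hr to MIPE v5.0 drugs as 11-point dose curves. Viability was read by CellTiter-Glo luminescence and normalized to DMSO and empty-well controls. Activity was expressed as AUC and per-cell-line Z-AUC.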

A short description of test [3]: BET inhibitor-based combinations targeting novel dependencies in MECOM-rearranged (r) AML: AML-191 cell line (AID 2202236; also: nearly all actives have a fitted effect of over 35% in size). The gist of the method:
as §1

Test [4] can be described thus: BET inhibitor-based combinations targeting novel dependencies in MECOM-rearranged (r) AML: AML-194 cell line (AID 2202237; also: nearly all actives have a fitted effect of over 40% in size). Put shortly: as §1
Test [5] can be described thus: BET inhibitor-based combinations targeting novel dependencies in MECOM-rearranged (r) AML: MV-4-11 cell line (AID 2202233). Also: nearly all actives have a fitted effect of over 45% in size. The gist of the method:
as §2

Test [6] can be described thus: BET inhibitor-based combinations targeting novel dependencies in MECOM-rearranged (r) AML: UCSD-AML1 cell line (AID 2202235). Also: nearly all actives have a fitted effect of over 40% in size. The gist of the method: as §2
Potency is read from the fitted curve at half-maximal effect.

As for `CN(C)CCOc1ccc(-c2nc(-c3ccc4c(c3)CC/C4=N\O)c(-c3ccncc3)[nH]2)cc1`, the Potency in test [1] is 5.9 µM (active); in test [2], 14.8 µM (active); in test [3], 16.6 µM (active); in test [4], 20.9 µM (active).

Turning to `[2H]c1nc(C)nc([2H])c1-c1cc(NC[C@@H](C)c2cccc3c(C(=O)NC)ccnc23)ncn1`, the Potency entry in test [5] and in test [6] was “inactive” throughout. In addition, the result in test [2] was inactive.

For `Nc1nccc(-c2c(-c3ccc(F)cc3)ncn2C2CCN(Cc3ccon3)CC2)n1`, the Potency in test [5] was 10.5 µM (active); in test [2] it was 8.33 µM (active).

As to `NC(=O)c1cccc2c(NC(CN3CCC3)c3ccc(Cl)c(C(F)(F)F)c3)ncnc12` (configuration not stated), the figures for the Potency in test [1], in test [3] and in test [4] were 1.48 µM (active), 20.9 µM (active) and 16.6 µM (active), respectively.

`CC[C@H](NC(=O)[C@H](C)NC)C(=O)N1C[C@@H](O)C[C@H]1Cc1c(-c2[nH]c3cc(F)ccc3c2C[C@@H]2C[C@H](O)CN2C(=O)[C@H](CC)NC(=O)[C@H](C)NC)[nH]c2cc(F)ccc12`: in test [1], the Potency result is “inactive”. For the same compound, the Potency in test [6] was 0.332 µM (active); in test [3] it was 0.742 µM (active); in test [4], 1.18 µM (active).

In the case of `Cc1cc(C)cc(Oc2ccc(CNC(=O)[C@H](C)N)cc2C)c1`, in test [5], the Potency is 18.6 µM (active).

`CO[C@H]1/C=C/O[C@@]2(C)Oc3c(C)c(O)c4c(O)c(c(/C=N\N5CCN(C6CCCC6)CC5)c(O)c4c3C2=O)NC(=O)/C(C)=C\C=C\[C@H](C)[C@H](O)[C@@H](C)[C@@H](O)[C@@H](C)[C@H](OC(C)=O)[C@@H]1C`: in test [5], the Potency is 23.5 µM (active).

As to `C[C@H](NC(=O)C(=O)Nc1ccccc1C(C)(C)C)C(=O)N[C@@H](CC(=O)O)C(=O)COc1c(F)c(F)cc(F)c1F`, the results for the Potency in test [1] and in test [3] were 10.5 µM (active) and 20.9 µM (active), respectively.

Consider `CCNc1cc(NC2CCC(O)CC2)nc(Nc2ccc3c(ccn3Cc3ccccc3)c2)n1` (configuration not stated), for which the Potency result in test [1], in test [2] and in test [3] was “inactive” in each case.

For `CN1CCN(c2nc(C3=C(c4c[nH]c5ccccc45)C(=O)NC3=O)c3ccccc3n2)CC1`, the Potency in test [5] was 1.86 µM (active).

As to `COC1=C(OC)C(=O)C(CCCCCCCCCCO)=C(C)C1=O`, the Potency is 16.6 µM (active) in test [1] and 18.6 µM (active) in test [3].

For `COC(=O)C1=C(C)NC(c2ncc(F)cc2F)=N[C@@H]1c1ccc(F)cc1Cl`, the Potency result in test [1], in test [6], in test [3] and in test [4] was “inactive” in each case.

Turning to `COc1ccc(COc2ccc(Cc3cnc(N)nc3N)cc2OC)cc1`, the Potency result in test [5] is “inactive”.

For the compound `Clc1ccc(COC(Cn2ccnc2)c2ccc(Cl)cc2Cl)cc1` (configuration not stated), the Potency in test [5] was 20.9 µM (active).

On to `O=C(O)C[C@H]1CCc2c1[nH]c1ccc(OCc3ccc(C4CCCC4)c(C(F)(F)F)c3)cc21`, for which the Potency in test [1] was 13.2 µM (active). In addition, the Potency result in test [6] is “inactive”.

Take `CN(C)c1ccc(O)c2c1C[C@H]1C[C@H]3[C@H](N(C)C)C(=O)C(C(N)=O)=C(O)[C@@]3(O)C(=O)C1=C2O`: the Potency result in test [5] and in test [6] was “inactive” in each case. The Potency in test [2] is 13.2 µM (active).

Take `C[C@H]1C[C@@H](n2c(Nc3ccc(OC(F)(F)F)cc3)nc3cc(CCC(=O)O)ccc32)CC(C)(C)C1`: the Potency in test [1] was 20.9 µM (active); in test [3], 26.3 µM (active).

With `Cc1ccc(-n2nc(C(C)(C)C)cc2NC(=O)NCc2cc(F)ccc2Oc2ccc3c(cnn3CCO)c2)cc1`, the Potency was 14.8 µM (active) in test [1], 0.296 µM (active) in test [2], 18.6 µM (active) in test [3] and 16.6 µM (active) in test [4].

For the compound `C=CCN(/C=C1\C(=O)O[C@@H](COC)[C@]2(C)C1=C(O)C(=O)C1=C2[C@@H](OC(C)=O)C[C@]2(C)C(=O)CC[C@H]12)CC=C`, the Potency entry in test [1] was “inactive”. For the same compound, the results for the Potency in test [2], in test [3] and in test [4] were 20.9 µM (active), 20.9 µM (active) and 18.6 µM (active), respectively.

Regarding `O=c1cc(-c2ccc(O)c(O)c2)oc2cc(O)cc(O)c12`, in test [5], the Potency is 8.33 µM (active).

With `CO[C@H]1C[C@@H]2CC[C@@H](C)[C@@](O)(O2)C(=O)C(=O)N2CCCC[C@H]2C(=O)O[C@H]([C@H](C)C[C@@H]2CC[C@@H](OCCO)[C@H](OC)C2)CC(=O)[C@H](C)/C=C(/C)[C@@H](O)[C@@H](OC)C(=O)[C@H](C)C[C@H](C)/C=C\C=CC=C1C`, the Potency in test [5] was 13.2 µM (active).

Turning to `C#C[C@]1(O)CC[C@H]2[C@@H]3[C@H](C)CC4=C(CCC(=O)C4)[C@H]3CC[C@@]21C`, the Potency in test [1] was 16.6 µM (active). For the same compound, the Potency result in test [6], in test [3] and in test [4] was “inactive” throughout.

For the compound `COC(=O)N[C@H](C(=O)N1CCC[C@H]1c1ncc(-c2ccc(-c3ccc(-c4cnc([C@@H]5CCCN5C(=O)[C@@H](NC(=O)OC)C(C)C)[nH]4)cc3)cc2)[nH]1)C(C)C`, the Potency entry in test [1] and in test [6] was “inactive” throughout.

With `COc1cc(NCc2ccc3nc(N)nc(N)c3c2C)cc(OC)c1OC`, in test [5], the Potency was 5.9 µM (active).

Turning to `NS(=O)(=O)c1ccc(NC(=S)N2CCN(C/C=C/c3ccccc3)CC2)cc1`, the Potency in test [1] was 20.9 µM (active). Moreover, the Potency result in test [6] and in test [4] was “inactive” each time.

Turning to `CN[C@@H](C)C(=O)N[C@H](C(=O)N1CCC[C@H]1C(=O)Nc1snnc1-c1ccccc1)C1CCCCC1`, the Potency entry in test [1] is “inactive”. The figures for the Potency in test [6] and in test [4] were 1.86 µM (active) and 3.32 µM (active), respectively.

For `Cc1onc(-c2ccccc2)c1-c1ccc(S(N)(=O)=O)cc1`, the Potency result in test [1] and in test [4] was “inactive” each time.

On to `CNC(=O)[C@H]1O[C@@H](n2cnc3c(NCc4cccc(I)c4)nc(Cl)nc32)[C@H](O)[C@@H]1O`, for which the Potency result in test [1], in test [6] and in test [3] was “inactive” in each case.

With `COc1cc(-c2cn(C)c(=O)c3cnccc23)cc(OC)c1CN(C)C`, in test [1], the Potency is 4.68 µM (active). In addition, the Potency result in test [2], in test [6] and in test [4] was “inactive” throughout.

Regarding `C/C(=C\C(=O)Nc1ccccc1C(=O)O)c1ccc2ccccc2c1`, the Potency entry in test [1], in test [2], in test [6] and in test [4] was “inactive” in each case.

As for `N#CCC1(n2cc(-c3ncnc4[nH]ccc34)cn2)CN(C2CCN(C(=O)c3ccnc(C(F)(F)F)c3F)CC2)C1`, the results for the Potency in test [1] and in test [6] were 1.66 µM (active) and 3.72 µM (active), respectively.
